Screening results deposited in PubChem by National Center for Advancing Translational Sciences (NCATS).
Mito fusion yeast = inhibitors of mitochondrial division or activators of mitochondrial fusion | S. cerevisiae fusion-defective mutant growth rescue, CellTiterGlo 48 h | Potency, µM (series often up to 46.1 µM), without a hit: top-dose growth rescue (activation), hits mostly activators | 0.23% of 320,000 active; note: % of control where 0% means no effect; nearly all actives have a fitted effect of over 45% in size
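Luminescent cell viability in 1536-well qHTS format served as the measure of rescued growth in ts fusion-mutant S. cerevisiae cultured on non-fermentable YPEG for 48 hours at 37C.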
IDH1 R132H inh = blocks human mutant IDH1 R132H enzyme. AID 602179. IDH1-R132H enzyme, NADPH consumption, diaphorase/resazurin fluorescence. Potency, µM (top dose mostly 76.6 µM), inactives show top-dose activity change, negative = inhibition, most hits filed as inhibitors. 0.093% of 390,000 active. O75874; note: % is set by controls: 0 for no effect and ±100 for the full control effect; nearly all actives have a fitted effect of over 65% in size
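IDH1-R132H (0.5 ug/mL) preincubated 30 min with compound, then NADPH (0.016 mM) and alpha-KG (2 mM) added; 80 min at RT, pH 7.5. Remaining NADPH coupled via diaphorase/resazurin to fluorescence (540/590 nm); concentration-response curves normalized to no-enzyme control.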
A549 viability = kills or reduces viability of A549 cells in Nrf2 counter-screen. 0.16% of 390,000 active. A549 ARE-Fluc cells, CellTiter-Fluor viability, 18-24 h. Potency, µM (top dose mostly 46 µM), inactives show top-dose activity change, negative = cytotoxicity, usual class: inhibitors; note: % is set by controls: 0 for no effect and ±100 for the full control effect
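Cytotoxicity counterscreen: CellTiter-Fluor fluorescence was measured in A549 ARE_Fluc cells after 18-24 h of compound exposure in a concentration series. The subsequent BugLite luminescent read reports ARE-luciferase activity.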
Nrf2 inh = inhibitors of Nrf2 signaling; AID 504444; A549 ARE-Fluc reporter, luciferase luminescence, 18-24 h; Potency, µM (doses to about 46 µM), inactives show at the highest dose activity change, negative = inhibition, usual class: inhibitors; 2.1% of 360,000 active; note: % is set by controls: 0 for no effect and ±100 for the full control effect; nearly all actives have a fitted effect of over 60% in size
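A549 ARE_Fluc cells (5000/well, 5% FBS OPTI-MEM) pre-incubated 2 h, then treated with compounds 18-24 h at 37C/5% CO2 in concentration-response. CellTiter-Fluor viability read first; BugLite luciferase luminescence after 15 min at room temperature gives Nrf2 activity.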
TrxR1 inh = inhibitors of rat thioredoxin reductase 1; O89049; recombinant rTrxR1, NADPH fluorescence consumption, selenite substrate; Potency, µM (series often up to 114 µM), without a hit: top-dose activity change, negative = inhibition, hits mostly inhibitors; 1% of 390,000 active; AID 588453; note: % is set by controls: 0 for no effect and ±100 for the full control effect; nearly all actives have a fitted effect of over 65% in size
Target sequence (O89049 whole entry, looked up): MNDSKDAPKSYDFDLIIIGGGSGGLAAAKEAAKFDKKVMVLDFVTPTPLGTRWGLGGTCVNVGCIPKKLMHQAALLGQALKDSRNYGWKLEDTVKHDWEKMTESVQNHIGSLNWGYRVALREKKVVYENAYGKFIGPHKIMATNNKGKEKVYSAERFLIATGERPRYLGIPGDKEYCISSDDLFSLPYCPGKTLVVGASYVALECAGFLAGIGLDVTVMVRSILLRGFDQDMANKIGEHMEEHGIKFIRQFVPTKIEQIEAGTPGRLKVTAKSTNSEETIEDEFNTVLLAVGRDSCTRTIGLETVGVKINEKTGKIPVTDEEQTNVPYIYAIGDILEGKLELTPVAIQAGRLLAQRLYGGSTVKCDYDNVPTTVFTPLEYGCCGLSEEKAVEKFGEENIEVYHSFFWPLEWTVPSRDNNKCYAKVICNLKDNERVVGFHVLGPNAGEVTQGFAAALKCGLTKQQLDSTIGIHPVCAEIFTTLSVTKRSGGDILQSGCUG
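Rat TrxR1 (90 nM in the dispensed reagent) was pre-reduced with 400 uM NADPH for 5 min at room temperature, then incubated with compound for 15 min. After 400 uM selenite was added, NADPH fluorescence (Ex 340/Em 450 nm) was followed for 8 min.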
TrxR1 substrate = is turned over as a substrate by rat TrxR1 | O89049 | purified TrxR1 substrate turnover, NADPH consumption readout | Potency, µM (highest dose often 114 µM), without a hit: top-dose activity change, negative = substrate turnover | 0.01% of 390,000 active; note: % is set by controls: 0 for no effect and ±100 for the full control effect; nearly all actives have a fitted effect of over 50% in size
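Rat TrxR1, dispensed at 90 nM, was prereduced with 400 uM NADPH (final) for 5 min at ~22 deg C, then incubated with compound 15 min before 400 uM selenite. A first-read NADPH fluorescence drop versus no-compound background flagged substrates.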
The depositor's hits bear a star; [ ] = dose if it differs, or a comment. Only some compounds are listed: those with a hit (about 3.1% of all), similar ones and a draw of the others. Calls come from the whole dose curve; as a rule, active = well fitted curve in the direction sought with a large enough effect; inconclusive = small, poorly fitted or top-dose-only effect, or another doubt; inactive = no such curve, though single readings can be large; an effect the other way counts as inactive or inconclusive. Potency is the fitted concentration of half-maximal effect.

Results for COc1cc(F)c(S(=O)(=O)N2CCN(S(=O)(=O)c3cccc(NC(C)=O)c3)CC2)c(F)c1 ?
A549 viability: 12%; Nrf2 inh: -14%

What do the screens show for `CCCCN(C(=O)CSc1nnc(-c2ccc(Cl)cc2)o1)c1c(N)n(CC(C)C)c(=O)[nH]c1=O`?
Mito fusion yeast: 7%; IDH1 R132H inh: -7%; A549 viability: inconclusive; Nrf2 inh: 18µM*; TrxR1 inh: 3%; TrxR1 substrate: -1%

What do the screens show for `CCN1CCc2c(OCC(=O)N3N=C(c4cccs4)CC3c3ccc(F)cc3)cccc2C1=O` (stereo not drawn)?
Mito fusion yeast: inconclusive; IDH1 R132H inh: -2%; A549 viability: -22%; Nrf2 inh: 23µM*; TrxR1 inh: 12%; TrxR1 substrate: 33%

Results for CNc1ccc(/C=C2\C=Cc3ccccc32)cc1OC ?
TrxR1 inh: -23%; TrxR1 substrate: -11%

Results for COc1cc(OC)nc(-n2ncc(Br)c(Br)c2=O)n1 ?
Mito fusion yeast: inconclusive; IDH1 R132H inh: 2%; A549 viability: inconclusive; Nrf2 inh: inconclusive; TrxR1 inh: 3.5µM*; TrxR1 substrate: 6%

What do the screens show for `Cn1c(=O)c2c(SCC(=O)Nc3ccc4c(c3)OCCO4)nc(CC(C)(C)C)nc2n(C)c1=O`?
Mito fusion yeast: 12%; IDH1 R132H inh: 3%; A549 viability: inconclusive; Nrf2 inh: 7.3µM*; TrxR1 inh: 7%[57.1 µM]; TrxR1 substrate: 0%[57.1 µM]

How did Oc1ccc(NCc2ccc(OCc3ccccc3Cl)cc2)cc1 do in these assays?
IDH1 R132H inh: 0%; A549 viability: inconclusive; Nrf2 inh: inconclusive; TrxR1 inh: 45µM*; TrxR1 substrate: -11%

What do the screens show for `COc1ccc(C)cc1NC(=O)CSc1nc(=O)n(Cc2ccco2)c2c1CCC2`?
IDH1 R132H inh: 11%; A549 viability: -12%; TrxR1 inh: inconclusive; TrxR1 substrate: -2%[57.1 µM]

Results for CCOC(=O)N1CCN(C(=O)c2ccc(NS(=O)(=O)c3ccc(F)cc3)cc2)CC1 ?
Mito fusion yeast: 3%; IDH1 R132H inh: 3%; A549 viability: -2%; Nrf2 inh: 16µM*; TrxR1 inh: 7%; TrxR1 substrate: 1%

How did CCCCN(C(=O)CN1CC(C)OC(C)C1)c1c(N)n(CC(C)C)c(=O)[nH]c1=O (stereo not drawn) do in these assays?
Mito fusion yeast: -4%; IDH1 R132H inh: 1%; A549 viability: -2%; Nrf2 inh: 3%; TrxR1 inh: 6%[57.1 µM]; TrxR1 substrate: -8%

What do the screens show for `Cc1ccc2c(c1)NC(=O)C(CC(=O)Nc1ccccc1Cl)O2` (stereo not drawn)?
IDH1 R132H inh: -2%; A549 viability: 0%; Nrf2 inh: inconclusive; TrxR1 inh: 16%; TrxR1 substrate: 0%

What do the screens show for `C[C@H](NC(=O)c1nc[nH]c1C(=O)N[C@@H](CCCCNC(=O)OC(C)(C)C)C(=O)OC(C)(C)C)C(=O)OC(C)(C)C`?
Mito fusion yeast: 2%; IDH1 R132H inh: -11%; A549 viability: -9%; Nrf2 inh: inconclusive; TrxR1 inh: -16%; TrxR1 substrate: -22%

Results for COc1ccc(C(=O)Oc2cc(/C=N/NS(=O)(=O)c3ccccc3)ccc2OC)cc1 ?
Mito fusion yeast: 9%; IDH1 R132H inh: -6%; A549 viability: -2%; TrxR1 inh: 18%[57.1 µM]; TrxR1 substrate: -8%

How did Cc1ccc(NC2=Nc3ccccc3N3C2=Nc2c(c(C)nn2-c2ccccc2)C3c2ccc(O)c(O)c2)cc1 (stereo not drawn) do in these assays?
Mito fusion yeast: 23%; IDH1 R132H inh: inconclusive; A549 viability: inconclusive; Nrf2 inh: 18µM*; TrxR1 inh: 8%; TrxR1 substrate: 2%[2.29 µM]

What do the screens show for `CC(=O)Nc1nc(-c2ccc3c(c2)CCN3S(C)(=O)=O)cs1`?
Mito fusion yeast: -1%; IDH1 R132H inh: 13%; A549 viability: 3%; Nrf2 inh: 10%; TrxR1 inh: 13%[57.1 µM]; TrxR1 substrate: 3%[57.1 µM]

Results for Cc1ccc(-c2ccccc2NC(=O)CCl)o1 ?
Mito fusion yeast: -16%; IDH1 R132H inh: 1%; A549 viability: -4%; TrxR1 inh: -82%; TrxR1 substrate: 8%[57.1 µM]

What do the screens show for `COc1ccc(-c2nc3ccc(Cl)cc3c(=O)n2Cc2ccccc2)cc1COc1ccc(NC(C)=O)cc1`?
A549 viability: 6%; Nrf2 inh: -7%

What do the screens show for `COc1ccc(N(Cc2ccccc2)C(=O)c2nc(SC)ncc2Cl)cc1`?
IDH1 R132H inh: 18%; A549 viability: -14%; Nrf2 inh: inconclusive; TrxR1 inh: 20%; TrxR1 substrate: -2%

How did COc1cc(Cl)c(C)cc1NC(=O)c1nn(-c2ccc(C)cc2)c(=O)n(C)c1=O do in these assays?
IDH1 R132H inh: 0%; A549 viability: 0%; TrxR1 inh: 19%[57.1 µM]; TrxR1 substrate: 3%[57.1 µM]

Results for Cc1ccc(N2C(=O)[C@@H]3[C@H](C2=O)[C@H]2C=C(C(=O)c4ccccc4)C=CN2[C@@H]3C(=O)c2ccc(Cl)cc2)cc1 ?
Mito fusion yeast: -6%; IDH1 R132H inh: -9%; A549 viability: 4%; Nrf2 inh: 7%; TrxR1 inh: -22%[57.1 µM]; TrxR1 substrate: 6%[57.1 µM]

Results for Cc1ccc(S(=O)(=O)CC(=O)N(CCCN2CCOCC2)c2nc3c(F)cccc3s2)cc1 ?
Mito fusion yeast: 5%; IDH1 R132H inh: -10%; A549 viability: -4%; Nrf2 inh: 7%; TrxR1 inh: -6%[57.1 µM]; TrxR1 substrate: -5%[57.1 µM]

How did O=S1(=O)N=C(Oc2ccc(C(F)(F)F)cc2)c2ccccc21 do in these assays?
A549 viability: 1%; Nrf2 inh: 7%

How did O=C(C[n+]1cccc(Br)c1)c1ccc(Br)cc1 do in these assays?
TrxR1 inh: -16%; TrxR1 substrate: 5%

What do the screens show for `O=C(Cn1ncc(Cl)c(Cl)c1=O)NC1CCCCC1`?
Mito fusion yeast: -10%; IDH1 R132H inh: 0%; A549 viability: -4%; Nrf2 inh: -14%; TrxR1 inh: 56µM*; TrxR1 substrate: 1%

How did Cc1oc(-c2cccc(Br)c2)nc1Cn1c(SCc2cccc(F)c2)nc2cccnc21 do in these assays?
IDH1 R132H inh: -9%; A549 viability: -25%; Nrf2 inh: 13µM*; TrxR1 inh: 19%; TrxR1 substrate: 13%

Results for CC(Oc1ccccc1)C(=O)Nc1ccc(C(N)=O)cc1 (stereo not drawn) ?
Mito fusion yeast: 4%; IDH1 R132H inh: 13%; A549 viability: 10%; TrxR1 inh: 18%; TrxR1 substrate: 8%

Results for CC(NC(=O)/C(C#N)=C/c1ccco1)c1ccccc1 (stereo not drawn) ?
Mito fusion yeast: -3%; IDH1 R132H inh: 3%; A549 viability: 2%; Nrf2 inh: -6%; TrxR1 inh: 2%; TrxR1 substrate: -12%
